The text below walks through data of PubChem BioAssay (NCI).

The panel holds about 83,000 compounds, 20% with a hit somewhere; the sample as a whole holds those more often.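 Testing used 96-well plates and a 48-hour single-concentration exposure. Example: -40 means 40% of the starting cells died.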 Unmarked numbers belong to inactive results. Activity calls are given as the source filed them. How the source made its calls: active means growth percent below 10; inactive means the rest.

Test systems include NCI-H226 lung; NCI-H322M lung; HOP-62 NSCLC; NCI-H460 lung; HOP-92 NSCLC; NCI-H522 lung; A549/ATCC NSCLC; 786-0 renal; COLO 205 colon; NCI-H23 lung.
Common to all, as to test: NCI-60 one-dose screen, 48 h (100 = growth as untreated, 0 = no growth, -100 = all killed)
Conditions in all cases: 10 µM unless noted

With `Cc1ccc(C(=O)C(c2c[nH]c3ccccc23)c2c[nH]c3ccccc23)cc1`, the growth in the assay with NCI-H226 lung is 38.9%; in the assay on NCI-H322M lung, 81.8%; in the assay on HOP-62 NSCLC, 89.9%; with NCI-H460 lung, -6.44% (active); with HOP-92 NSCLC it was 89.9%; with NCI-H522 lung it was -1.59% (active). Besides, the growth with A549/ATCC NSCLC was 49%; with 786-0 renal, 32%; in the assay on COLO 205 colon, -45.7% (active).

As to `Cc1ccc(C(=O)CSc2nc3ccc(C)cc3c(=O)n2-c2ccc(F)cc2)cc1`, the growth in the assay with NCI-H23 lung was 56.8%; with HOP-62 NSCLC it was 7.49% (active); in the assay with HOP-92 NSCLC, -0.0399% (active); in the assay on NCI-H522 lung, 63.8%; with A549/ATCC NSCLC it was 57.6%; with 786-0 renal, -3.55% (active). Also, the growth with COLO 205 colon was 84%.

For `COc1ccc(NC(=O)Nc2ccc(OCc3ccc(F)cc3)cc2)cc1`, the growth in the assay with NCI-H226 lung was 12.4%; in the assay on NCI-H322M lung it was 65.8%; with HOP-62 NSCLC, 44.5%; in the assay with NCI-H460 lung, 46%; in the assay with HOP-92 NSCLC, 21.3%; in the assay with NCI-H522 lung it was 65.1%. In addition, the growth with A549/ATCC NSCLC is 58.9%; in the assay on 786-0 renal it was 29.3%; in the assay on COLO 205 colon, 97.7%.

For the compound `Cc1ccc(-c2nc(C#N)c(S(=O)(=O)N3CCN(S(=O)(=O)c4ccccc4)CC3)o2)cc1`, the growth in the assay with NCI-H226 lung is 69.2%; with NCI-H322M lung it was 77.9%; with HOP-62 NSCLC, 87.7%; in the assay with NCI-H460 lung, 32.6%; with HOP-92 NSCLC, -20.4% (active); in the assay on NCI-H522 lung, -87.8% (active). In addition, the growth is 57.9% with A549/ATCC NSCLC, -87.1% (active) in the assay on 786-0 renal and -62.1% (active) in the assay on COLO 205 colon.

`Cc1cccc(Nc2nc3ccccc3nc2/C=C/c2ccc(F)cc2)c1`: the growth with NCI-H226 lung was 95.2%; with NCI-H322M lung, 95.5%; with HOP-62 NSCLC, 99.7%; with NCI-H460 lung, 95.4%; with HOP-92 NSCLC, 84.5%; in the assay on NCI-H522 lung, 79.4%. Moreover, the growth in the assay with A549/ATCC NSCLC is 91.2%; in the assay with 786-0 renal, 97.3%; in the assay on COLO 205 colon, 106%.

Take `COc1cc2oc(-c3cccc(C(=O)Nc4ccc(Cl)cc4)c3)cc(=O)c2c(OCC(=O)N[C@@H](Cc2ccccc2)C(=O)O)c1OC`: the growth is 102% in the assay with NCI-H226 lung; 103% in the assay on NCI-H322M lung; 120% in the assay on HOP-62 NSCLC; 111% with NCI-H460 lung; 124% in the assay on HOP-92 NSCLC; 96.3% in the assay with NCI-H522 lung. Moreover, the growth in the assay with A549/ATCC NSCLC is 106%; in the assay with 786-0 renal, 102%; in the assay with COLO 205 colon, 119%.

Regarding `Cc1ccc(-c2nc(C#N)c(S(=O)(=O)N3CCN(S(=O)(=O)c4ccc(Cl)cc4)CC3)o2)cc1`, the growth was 87.6% in the assay on NCI-H226 lung; 97.1% with NCI-H322M lung; 63% with HOP-62 NSCLC; 99.6% in the assay with NCI-H460 lung; 94.6% in the assay with HOP-92 NSCLC; 71.2% in the assay on NCI-H522 lung. Moreover, the growth is 94.3% in the assay with A549/ATCC NSCLC, 49.1% with 786-0 renal and 124% in the assay with COLO 205 colon.

As to `Cc1cc(C)cc(NC(=O)Cn2cc(COn3nnc4ccccc43)nn2)c1`, the growth with NCI-H226 lung is 101%; in the assay with NCI-H322M lung it was 99.3%; in the assay on HOP-62 NSCLC it was 115%; with NCI-H460 lung, 114%; in the assay with HOP-92 NSCLC, 117%; with NCI-H522 lung, 95.6%. Besides, the growth with A549/ATCC NSCLC was 107%; with 786-0 renal, 101%; in the assay with COLO 205 colon, 117%.

Turning to `COc1ccc(/C=C/c2nc3ccccc3n3c(-c4ccc(Cl)cc4)nnc23)cc1`, the growth was 95% in the assay with NCI-H226 lung; 104% with NCI-H322M lung; 96.8% in the assay on HOP-62 NSCLC; 88.6% with NCI-H460 lung; 69.5% in the assay on HOP-92 NSCLC; 64.2% in the assay on NCI-H522 lung. In addition, the growth with A549/ATCC NSCLC is 90.4%; in the assay with 786-0 renal it was 88.8%; in the assay on COLO 205 colon, 92.4%.

For the compound `O=C(c1ccccc1)C(c1c[nH]c2ccccc12)c1c[nH]c2ccccc12`, the growth in the assay on NCI-H226 lung is 41.7%; with NCI-H322M lung it was 96.5%; in the assay with HOP-62 NSCLC, 83.5%; in the assay on NCI-H460 lung it was 29.8%; in the assay on HOP-92 NSCLC, 76.7%; in the assay with NCI-H522 lung, 35.9%. The growth in the assay on A549/ATCC NSCLC is 70.2%; in the assay with 786-0 renal, 78.7%; with COLO 205 colon, 58.5%.

Consider `Cn1cc(-c2nnc(N)nc2-c2c[nH]c3ccc(Br)cc23)c2cc(Br)cnc21`, for which the growth with NCI-H226 lung is 74%; with NCI-H322M lung it was 71.5%; in the assay on HOP-62 NSCLC it was 70.7%; in the assay with NCI-H460 lung, 62.1%; in the assay on HOP-92 NSCLC, 43.4%; with NCI-H522 lung, 6.2% (active). For the same compound, the growth in the assay on A549/ATCC NSCLC was 59.5%; in the assay with 786-0 renal, 46.2%; in the assay with COLO 205 colon, 66.6%.

`COc1ccc2oc(=O)c(C3(C)NC(=O)c4c(/C=C/C(=O)OC(C)(C)C)cccc4N3)cc2c1` (configuration not stated): the growth is 44.7% in the assay on NCI-H226 lung; 66.9% in the assay with NCI-H322M lung; 61% in the assay on HOP-62 NSCLC; 47.2% in the assay on NCI-H460 lung; 32.9% with HOP-92 NSCLC; 27.8% in the assay on NCI-H522 lung. For the same compound, the values for the growth in the assay with A549/ATCC NSCLC, in the assay with 786-0 renal and with COLO 205 colon were 27.3%, 66.7% and 44.9%, respectively.

For `COc1cc2oc(-c3cccc(C(=O)Nc4ccc(Cl)cc4)c3)cc(=O)c2c(OCCNC(=O)[C@H](CO)NC(=O)OC(C)(C)C)c1OC`, the growth is 42% in the assay on NCI-H226 lung; 35.4% with NCI-H322M lung; 55.1% in the assay on HOP-62 NSCLC; 9.69% (active) in the assay with NCI-H460 lung; -2.01% (active) with HOP-92 NSCLC; 6.54% (active) in the assay on NCI-H522 lung. For the same compound, the growth in the assay with A549/ATCC NSCLC was 23.8%; with 786-0 renal, 32.4%.

In the case of `Cc1ccc2c(N)c(C(=O)Nc3ccc(-c4ccccc4)cc3)sc2n1`, the growth in the assay on NCI-H23 lung was 42.2%; in the assay on HOP-62 NSCLC it was 63.5%; in the assay with NCI-H460 lung it was 73%; in the assay with HOP-92 NSCLC, 27.1%; with NCI-H522 lung, 53.9%; in the assay with A549/ATCC NSCLC it was 81.5%. For the same compound, the values for the growth in the assay with 786-0 renal and in the assay on COLO 205 colon were 69.3% and 90.9%, respectively.
